In the library only some 3.3% were active in any assay of this set; here they are far more common.
AmpC inh no detg: inhibitors of E. coli AmpC beta-lactamase without detergent; Potency, µM (doses to about 57.1 µM), inactives show at the top dose activity change, negative = inhibition, hits mostly inhibitors; P00811; 330,000 tested, 0.52% active; AmpC nitrocefin hydrolysis, absorbance 480 nm, 0.0001% Triton; AID 485341;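 further: plate controls were no compound for no effect and no enzyme for full effect; nearly all actives have a fitted effect of over 20% in size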
Target sequence (P00811 whole entry, looked up): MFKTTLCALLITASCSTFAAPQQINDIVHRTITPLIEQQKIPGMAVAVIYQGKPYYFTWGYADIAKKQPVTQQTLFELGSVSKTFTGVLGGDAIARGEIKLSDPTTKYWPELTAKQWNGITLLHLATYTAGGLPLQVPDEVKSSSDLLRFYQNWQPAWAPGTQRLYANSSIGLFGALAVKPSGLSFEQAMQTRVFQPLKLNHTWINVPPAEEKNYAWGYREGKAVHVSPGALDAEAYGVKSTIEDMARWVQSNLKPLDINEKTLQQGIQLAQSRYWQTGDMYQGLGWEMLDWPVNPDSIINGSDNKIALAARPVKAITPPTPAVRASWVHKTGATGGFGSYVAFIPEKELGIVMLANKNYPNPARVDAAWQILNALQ
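20 mM phosphate pH 7.0 + 0.01% (detergent screen) or 0.0001% Triton X-100; 5.3 nM AmpC reagent; cpd preinc 15 min RT; nitrocefin (800 uM stock) to start; A480 q20 s × 4 min; Activity was normalised to no-enzyme and no-compound control wells.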
AmpC inh detg: blocks E. coli AmpC beta-lactamase in detergent assay; AmpC hydrolysis of nitrocefin, absorbance 480 nm, 0.01% Triton; Potency, µM (doses to about 114 µM), without a hit: top-dose activity change, negative = inhibition, most hits filed as inhibitors; 370,000 tested, 0.041% active;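 further: 0% = no-compound wells and -100% = no-enzyme wells; nearly all actives have a fitted effect of over 25% in size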
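AmpC (5.3 nM in the dispensed reagent) in 20 mM phosphate pH 7.0 with 0.01% (detergent screen) or 0.0001% Triton X-100 was preincubated with compounds for 15 min at room temperature. Nitrocefin was then added from an 800 uM solution, and hydrolysis was followed at 480 nm.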
RE007 growth inh: less growth of the S. pombe RE007 Vpr strain; S. pombe RE007 Vpr strain, BacTiter-Glo ATP luminescence, 24 h; Potency, µM (titrated, usually from 92.2 µM), for the others: at the highest dose activity change, negative = less growth, usual class: inhibitors; 360,000 tested, 0.21% active; AID 651644; active means well fitted falling curve with a large enough effect; inconclusive means small, poorly fitted or top-dose-only effect; inactive means no such curve, though single readings can be large or run the other way; further: on the % scale 0 is the no-effect control and ±100 the full control effect; nearly all actives have a fitted effect of over 50% in size
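Fission yeast RE007 carrying one integrated HIV-1 vpr copy, seeded at OD 0.01 in PMG+AL medium with 23 nL pinned compound. Grown 24 h at 30 degrees; viability read by BacTiter-Glo luminescence after 5 min.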
Sm TGR block: inhibitors of Schistosoma mansoni thioredoxin glutathione reductase; Q962Y6; purified TGR, DTNB reduction, TNB absorbance 405 nm; Potency, µM (highest dose often 114 µM), for the others: top-dose activity change, negative = inhibition, actives largely listed as inhibitors; 360,000 tested, 3% active; AID 485364; further: on the % scale 0 is the no-effect control and ±100 the full control effect; nearly all actives have a fitted effect of over 60% in size
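TGR 20 nM + NADPH 100 uM (dispensed conc.), cpd preinc 15 min RT; start with NADPH (500 uM addition) then DTNB (15 mM addition). Kinetic TNB absorbance, 405 nm filter. Four-parameter Hill fit across titration.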
Tb PYK inh: blocks Trypanosoma brucei pyruvate kinase | TbPYK enzyme, Kinase-Glo Plus ATP luminescence, 45 min | Potency, µM (doses to about 76.8 µM), for the others: at the highest dose activity, negative = inhibition, hits mostly inhibitors | 410,000 tested, 0.12% active | AID 624173; further: on the % scale 0 is the no-effect control and ±100 the full control effect; nearly all actives have a fitted effect of over 50% in size
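In this concentration-response screen, enzyme-free wells defined baseline while DMSO plates tracked drift. Each reaction combined TbPYK, substrate, compound and 130 uM ADP for 45 min at room temperature. Kinase-Glo Plus luminescence gave the signal.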
SARS PLP yeast: blocks SARS-CoV papain-like protease in a yeast assay | S. cerevisiae expressing SARS-CoV PLpro, growth rescue | Potency, µM (highest dose often 32.9 µM), without a hit: at the highest dose activity, positive = growth rescue, usual class: activators | 330,000 tested, 0.19% active; calls by dose curve; further: 0% is about no effect; nearly all actives have a fitted effect of over 55% in size
Starred values were filed as active, the others as inactive; ? = inconclusive; / = not tested or not shown; ! = not active in a repeat. Unless noted, the call rests on the fitted dose curve; in most records, active means well fitted curve in the direction sought with a large enough effect; inconclusive means small, poorly fitted or top-dose-only effect, or another doubt; inactive means no such curve, though single readings can be large; an effect the other way counts as inactive or inconclusive. Potency means the concentration at half of the fitted maximal effect.

SMILES	AmpC inh no detg	AmpC inh detg	RE007 growth inh	Sm TGR block	Tb PYK inh	SARS PLP yeast
O=S(=O)(c1ccccc1)c1nc(-c2cccc(Cl)c2)oc1N1CCOCC1	-15%	1%	-8%	32µM*!	0%	0%
O=C(Nc1nnc(-c2ccco2)o1)c1ccc([N+](=O)[O-])s1	-13%	-5%	-12%	28µM*	-10%	-1%
COC(=O)CSc1ccccc1C(=O)OC	-1%	7%	-5%	32%	3%	0%
S=c1[nH]nc(-c2ccc(Cl)cc2)n1/N=C/c1ccco1	-25%	-3%	1%	6%	4µM*	0%
CN1CCN(C(=O)C2=C[C@H](c3csc4ccccc34)C[C@H](OCCCCO)O2)CC1	150%	-8%	-13%	40µM*	0%	0%
N#Cc1c(C(F)(F)F)cc(-c2cccs2)nc1SCC(=O)Nc1cccc(C(F)(F)F)c1	/	-2%	/	-1%	-7%	/
c1ccc2c(c1)ccc1ccccc12	-22%	/	2%	/	1%	3%
CCN(CC(=O)NCc1ccc(F)cc1)C(=O)/C=C/c1cccs1	-12%	-2%	26%	4%	8%	1%
O=C(O)C1CSCN1S(=O)(=O)c1cccc2nsnc12 (stereo not given)	-4%	-2%	1%	45µM*	1%	0%
O=C(N/N=C/c1c(O)n(Cc2ccco2)c(=O)[nH]c1=O)c1ccccc1	-23%	-6%	-11%	-34%	-5%	4%
CC1=NC(Nc2nc(C)c3ccccc3n2)=NC(C)(C)C1	-48%	?	-5%	25µM*	0%	-5%
Cc1cc(C)cc(NC(=S)NCc2cccnc2)c1	-5%	-9%	-16%	?	-12%	2%
COc1ccccc1N1C(=O)C2C(c3ccccc3F)NN(C(=O)c3ccc(C)cc3)C2C1=O (stereo not given)	48%	-16%	5%	18µM*	-9%	-21%
O=C(CCNS(=O)(=O)c1cccs1)Nc1nccs1	-16%	0%	2%	-28%	-2%	7%
COC(=O)c1cc2oc(C)cc2n1Cc1c(C)cc(C)cc1C	/	14%	/	0%	-1%	/
Nc1c(C(=O)NCc2ccco2)sc2nc3c(cc12)C(=O)CCC3	-38%	?	3%	8.9µM*	-5%	-1%
Cc1ccsc1-c1nc(CN2CCN(C)C(=O)[C@@H]2C)c(C)o1	18%	-2%	-2%	32µM*	-5%	-1%
CC(C)CC(OC(=O)c1ccco1)C(=O)NC1CCCC1 (stereo not given)	10%	-9%	-16%	-6%	-2%	1%
CCN(CC)S(=O)(=O)c1ccc(N2CCCCS2(=O)=O)cc1	/	2%	/	3%	-2%	/
C[C@@H]1CCCCO[C@H](CN(C)C(=O)Nc2cccc3ccccc23)[C@@H](C)CN([C@H](C)CO)C(=O)c2cc(N(C)C)ccc2O1	/	/	-38%	/	11µM*	/
Cc1cccc(N2CCN(C(=O)Cn3c(=O)c4cccn4c4ccc(F)cc43)CC2)c1C	/	22%	/	-12%	-4%	/
O=C(NCC1CCCO1)c1cc(S(=O)(=O)N2CCCCC2)ccc1Cl (stereo not given)	-7%	6%	-1%	2.8µM*	2%	7%
CCOC(=O)C1C(=O)C=C(c2cccc(NS(C)(=O)=O)c2)CC1c1ccco1 (stereo not given)	-13%	8%	1%	32µM*	-1%	13%
CC(=NNC(=S)N1CC2CCC(CC2)C1)c1nccs1	/	/	32µM*	/	?	/
Cc1ccc(CNC(=O)CSc2ccc(-c3ccco3)nn2)cc1	-23%	-9%	-24%	?	-10%	-2%
SMILES	AmpC inh no detg	AmpC inh detg	RE007 growth inh	Sm TGR block	Tb PYK inh	SARS PLP yeast
CCN1CCN(CC(O)COCc2ccccc2)CC1 (stereo not given)	-16%	-4%	8%	-18%	-7%	7%
CS(=O)(=O)N(Cc1cccc(CN(C(C(=O)O)c2ccccc2)S(C)(=O)=O)c1)C(C(=O)O)c1ccccc1 (stereo not given)	-26%	-10%	-9%	5µM*	-15%	11%
CCCC(=O)C1=C(c2ccc(C)cc2)N(C(=O)CCC)n2cnnc2S1	/	0%	/	-2%	2%	/
Cc1cccc(NC(=O)c2onc3c2CCCC3)n1	2%	2%	22µM*	4%	?	-33%
CCN(CC)C(=O)Cn1c(=O)cc(C)c2c(C)nn(-c3ccc(C)cc3)c21	/	3%	/	2%	4%	/
CCOc1ccc(C2c3c(oc4ccccc4c3=O)C(=O)N2CCCN2CCOCC2)cc1 (stereo not given)	23%	?	-13%	35µM*	-16%	9%
Cc1[nH][nH]c(=O)c1C(c1ccc(-c2cccc(Cl)c2)o1)c1c(C)[nH][nH]c1=O	-35%	1%	-8%	7.1µM*	?	0%
Cc1ccc(-c2[nH]c3ccccc3c2C(C[N+](=O)[O-])c2ccco2)cc1 (stereo not given)	-26%	2%	5%	79µM*	3%	-22%
O=C(NCCSc1ccc(Cl)cc1)c1ccco1	-18%	-1%	?	-2%	-13%	-23%
CCCN(CCC)C(=O)Cn1nnc2sc(-c3ccccc3)cc2c1=O	/	22%	/	-11%	5%	/
Cc1ccc(CNCc2ccco2)cc1	-2%	-15%	-16%	?	8%	4%
CCOC(=O)C1=C(C)OC(N)=C(C#N)C1c1cc(C)sc1C (stereo not given)	-14%	?	4%	22%	-2%	4%
CC1CCc2nn(CC(=O)Nc3c(F)cc(F)cc3Br)cc2C1 (stereo not given)	-9%	?	-2%	-1%	1%	-12%
COc1ccccc1S(=O)(=O)Cc1ccc(C(=O)NC2CCCCC2)o1	-1%	-2%	-20%	40µM*	-1%	1%
Cc1cc(Cl)ccc1NC(=S)Nc1cccnc1	-22%	3%	22%	18µM*	0%	-7%
